# PubChem BioAssay (Tox21)
# Records with an inconclusive call do not appear. Where a call stands in place of a potency, no number is given. Activity calls are given as the source filed them. Calls follow the shape of the full dose curve. Positions of bridges follow the written chain, without caps; N, C: chain ends. Non-standard residues stand in square brackets, D forms with d. Residues, ends and D or L forms follow the SMILES beside them. *: point of attachment. X2 = CC[C@H](C)CCCCC(=O)*; Dab = NCC[C@H](N)C(=O)O
# Assay: qHTS assay for small molecule disruptors of the mitochondrial membrane potential - cell viability (AID 720634); also: nearly all actives have a fitted effect of over 20% in size
# Conditions: HepG2 viability, ATP luminescence (CellTiter-Glo), 1 h; series mostly up to 83.2 µM
# Procedure, shortened: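 Cytotoxicity was quantified from ATP content by CellTiter-Glo luminescence in the same wells as the MMP dye read-out. HepG2 (2,000 cells/well) were plated overnight and exposed to compounds for 1 hr at 37 C.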
# Potency is read from the fitted curve at half-maximal effect.
row,SMILES,Potency
1,C=C[C@]1(C)C[C@@H](OC(=O)CSCCN(CC)CC)[C@]2(C)[C@H](C)CC[C@]3(CCC(=O)[C@H]32)[C@@H](C)[C@@H]1O,inactive
2,O=C(O)C1=C(CSc2nnnn2CS(=O)(=O)O)CS[C@@H]2[C@H](NC(=O)[C@H](O)c3ccccc3)C(=O)N12,inactive
3,COc1cc(/C=C/C(=O)N2CCN(CC(=O)N3CCCC3)CC2)cc(OC)c1OC,inactive
4,CCOC(=O)c1c[nH]c2cc(OCC(C)C)c(OCC(C)C)cc2c1=O,inactive
5,CCCCCCCCCCCCCCCCCCCCCCO,inactive
6,CC1=C(/C=C/C(C)=C/C=C/C(C)=C/C(=O)Oc2c(C)c(C)c3c(c2C)CC[C@@](C)(CCC[C@H](C)CCC[C@H](C)CCCC(C)C)O3)C(C)(C)CCC1,inactive
7,CC(C)CCCC(C)NC(C)C (configuration not stated),inactive
8,O=C(O)CCC/C=C\C[C@@H]1[C@@H](/C=C/[C@@H](O)COc2cccc(C(F)(F)F)c2)[C@H](O)C[C@@H]1O,inactive
9,O=C(O)COc1ccc(CCNS(=O)(=O)c2ccccc2)s1,inactive
10,CO[C@H]1C[C@@H]2CC[C@@H](C)[C@@](O)(O2)C(=O)C(=O)N2CCCC[C@H]2C(=O)O[C@H]([C@H](C)C[C@@H]2CC[C@@H](OC(=O)C(C)(CO)CO)[C@H](OC)C2)CC(=O)[C@H](C)/C=C(\C)[C@@H](O)[C@@H](OC)C(=O)[C@H](C)C[C@H](C)/C=C/C=C/C=C/1C,inactive
11,CC[C@H](C)CCCCC(=O)N[C@@H](CCN)C(=O)N[C@H](C(=O)N[C@@H](CCN)C(=O)N[C@H]1CCNC(=O)[C@@H]([C@H](C)O)NC(=O)[C@H](CCN)NC(=O)[C@H](CCN)NC(=O)[C@H](CC(C)C)NC(=O)[C@@H](CC(C)C)NC(=O)[C@H](CCN)NC1=O)[C@@H](C)O (X2-[Dab]T[Dab][Dab][Dab][dL]L[Dab][Dab][dT]; lactam 4-C),inactive
12,C#C[C@]1(O)CC[C@H]2[C@@H]3CCC4=CC(=O)CC[C@@H]4[C@H]3C(=C)C[C@@]21CC,inactive
13,C=C1CC[C@H](O)CC1=C/C=C1\CCC[C@]2(C)[C@@H]([C@H](C)CCCC(C)(C)O)CC[C@@H]12,inactive
14,CC(=O)Nc1c(I)c(C(=O)O)c(I)c(N(C)C(C)=O)c1I,inactive
15,CC1(C)S[C@@H]2[C@H](NC(=O)[C@H](N)c3ccccc3)C(=O)N2[C@H]1C(=O)OCOC(=O)[C@@H]1N2C(=O)C[C@H]2S(=O)(=O)C1(C)C,inactive
16,CNC(C)CCC=C(C)C (configuration not stated),inactive
17,Cc1c(Cl)cccc1Nc1ncccc1C(=O)O,inactive
18,CN(CCO)CC(O)Cn1cnc2c1c(=O)n(C)c(=O)n2C (configuration not stated) (tested in a mixture with another compound),inactive
19,CC[C@H](C)CCCCC(=O)N[C@@H](CCN)C(=O)N[C@H](C(=O)N[C@@H](CCN)C(=O)N[C@H]1CCNC(=O)[C@H]([C@@H](C)O)NC(=O)[C@H](CCN)NC(=O)[C@H](CCN)NC(=O)[C@H](CC(C)C)NC(=O)[C@@H](CC(C)C)NC(=O)[C@H](CCN)NC1=O)[C@@H](C)O (X2-[Dab]T[Dab][Dab][Dab][dL]L[Dab][Dab]T; lactam 4-C),inactive
20,CCCCCCCCCCCC(=O)OC[C@@H](O)C1OC[C@H](O)[C@H]1O (some centres not stated),inactive
21,CCOc1ccc(N=Nc2ccc(N)cc2N)cc1,11.9 µM (active)
22,FCOC(C(F)(F)F)C(F)(F)F,inactive
23,CCNC(=O)[C@@H]1CCCN1C(=O)[C@H](CCCN=C(N)N)NC(=O)[C@H](CC(C)C)NC(=O)[C@@H](Cc1c[nH]c2ccccc12)NC(=O)[C@H](Cc1ccc(O)cc1)NC(=O)[C@H](CO)NC(=O)[C@H](Cc1c[nH]c2ccccc12)NC(=O)[C@H](Cc1cnc[nH]1)NC(=O)[C@@H]1CCC(=O)N1,29.8 µM (active)
24,C[N@+]12CCCC[C@@H]1CCC(=C(c1cccs1)c1cccs1)C2,inactive
25,O=C(OC[C@H]1O[C@](O)(COC(=O)c2cccnc2)[C@@H](OC(=O)c2cccnc2)[C@@H]1OC(=O)c1cccnc1)c1cccnc1,inactive
26,COC(=O)CCC[N+](C)(C)C,inactive
27,CCCCCCCCCCCCCCCC(=O)OCC(COC(=O)CCCCCCCCCCCCCCC)OC(=O)CCCCCCCCCCCCCCC,inactive
